Assay results taken from PubChem BioAssay AID1053205 (Broad Institute, 2014).
Entries with a potency or affinity are not part of this list. Records with an inconclusive call do not appear.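 Rule for the calls: active = compounds lowering the FRET ratio whose fitted half-maximal concentration is at most twice their top tested dose; inconclusive = flat partial drop between 30 and 70 percent, or bad fit; inactive = the rest.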

target: Voltage-dependent L-type calcium channel subunit alpha-1D (Homo sapiens) (UniProt Q01668); assay: disruptors of CaV1.3 IQ/ICDI domain association – cell-based, HEK293, YFP-IQ/CFP-ICDI FRET, cherry-picks, dose response (AID 1053205); details: HEK293 YFP-IQ/CFP-ICDI FRET ratio, 10 min; series mostly up to 35 µM; FRET change, negative = inhibition: at the top concentration;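 note: 0% = median of neutral control wells and -100% = median of positive control wells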
Sequence (Q01668 whole entry, looked up, the tested form may be a part): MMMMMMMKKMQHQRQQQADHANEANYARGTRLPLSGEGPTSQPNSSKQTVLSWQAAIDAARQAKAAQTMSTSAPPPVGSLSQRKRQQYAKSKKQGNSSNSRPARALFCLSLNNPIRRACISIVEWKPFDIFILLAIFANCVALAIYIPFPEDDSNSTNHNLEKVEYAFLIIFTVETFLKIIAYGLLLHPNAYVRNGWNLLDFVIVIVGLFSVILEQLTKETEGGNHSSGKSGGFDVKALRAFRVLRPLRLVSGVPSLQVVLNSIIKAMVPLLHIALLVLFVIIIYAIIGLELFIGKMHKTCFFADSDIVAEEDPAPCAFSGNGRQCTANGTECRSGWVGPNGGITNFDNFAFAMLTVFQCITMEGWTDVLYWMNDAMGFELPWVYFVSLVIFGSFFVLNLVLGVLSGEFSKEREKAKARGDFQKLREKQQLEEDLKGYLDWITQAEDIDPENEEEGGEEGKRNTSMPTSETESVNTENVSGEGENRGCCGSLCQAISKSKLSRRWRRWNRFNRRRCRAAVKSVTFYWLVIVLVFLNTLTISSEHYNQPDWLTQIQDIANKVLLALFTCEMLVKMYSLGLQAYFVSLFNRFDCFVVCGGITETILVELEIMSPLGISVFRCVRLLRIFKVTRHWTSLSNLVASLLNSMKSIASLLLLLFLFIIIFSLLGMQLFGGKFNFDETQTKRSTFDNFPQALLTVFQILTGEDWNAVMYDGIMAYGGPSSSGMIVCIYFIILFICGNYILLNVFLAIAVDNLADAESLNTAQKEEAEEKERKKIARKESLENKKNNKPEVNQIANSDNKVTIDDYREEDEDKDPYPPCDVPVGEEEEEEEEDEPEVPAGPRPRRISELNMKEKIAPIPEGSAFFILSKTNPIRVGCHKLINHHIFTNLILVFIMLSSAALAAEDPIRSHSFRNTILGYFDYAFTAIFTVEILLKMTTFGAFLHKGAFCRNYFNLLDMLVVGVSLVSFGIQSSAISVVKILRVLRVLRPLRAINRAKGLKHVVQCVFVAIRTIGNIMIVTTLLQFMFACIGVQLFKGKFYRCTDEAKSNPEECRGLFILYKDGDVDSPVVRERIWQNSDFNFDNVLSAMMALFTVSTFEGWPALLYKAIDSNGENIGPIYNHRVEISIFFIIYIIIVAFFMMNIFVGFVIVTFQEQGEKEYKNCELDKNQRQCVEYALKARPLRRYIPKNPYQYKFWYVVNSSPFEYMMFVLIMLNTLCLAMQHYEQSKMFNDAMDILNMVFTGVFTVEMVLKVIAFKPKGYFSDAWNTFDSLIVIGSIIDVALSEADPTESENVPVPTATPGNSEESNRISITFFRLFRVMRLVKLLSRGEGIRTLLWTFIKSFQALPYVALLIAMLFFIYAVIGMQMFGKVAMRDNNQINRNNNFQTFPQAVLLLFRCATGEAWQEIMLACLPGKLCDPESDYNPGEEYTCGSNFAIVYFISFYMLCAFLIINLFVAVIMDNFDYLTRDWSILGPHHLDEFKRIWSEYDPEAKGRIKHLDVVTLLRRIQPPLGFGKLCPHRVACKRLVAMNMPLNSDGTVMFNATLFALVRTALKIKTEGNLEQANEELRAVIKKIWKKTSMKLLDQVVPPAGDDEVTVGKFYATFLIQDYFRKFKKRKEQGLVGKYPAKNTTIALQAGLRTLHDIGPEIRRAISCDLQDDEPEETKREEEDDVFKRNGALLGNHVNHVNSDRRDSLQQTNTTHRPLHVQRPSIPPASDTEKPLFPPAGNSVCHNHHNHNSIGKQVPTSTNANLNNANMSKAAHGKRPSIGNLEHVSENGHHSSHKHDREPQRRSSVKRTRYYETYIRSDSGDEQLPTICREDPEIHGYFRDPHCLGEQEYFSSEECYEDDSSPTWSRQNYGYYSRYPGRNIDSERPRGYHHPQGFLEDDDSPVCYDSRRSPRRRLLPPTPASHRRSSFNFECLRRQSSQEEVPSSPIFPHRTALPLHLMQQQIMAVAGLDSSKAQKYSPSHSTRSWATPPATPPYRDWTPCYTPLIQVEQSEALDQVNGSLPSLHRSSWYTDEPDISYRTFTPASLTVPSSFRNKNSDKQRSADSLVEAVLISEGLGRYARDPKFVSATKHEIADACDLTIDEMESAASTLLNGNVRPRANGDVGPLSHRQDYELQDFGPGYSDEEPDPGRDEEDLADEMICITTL

FRET change, negative = inhibition, inactive:
COc1ccc(S(=O)(=O)N2CCCC2CNC(=O)C(=O)NC2CCCC2)cc1 (stereo not drawn) 6.72%
COc1ccccc1N1CCN(C2CCC(C)CC2)CC1 (stereo not drawn) -7.09%
CCOc1ccc2nc(NCCCNS(=O)(=O)c3ccc(C)cc3)c(C#N)cc2c1 492%
CCCOc1ccc(NC(=O)c2c(-c3ccccc3)noc2C)cc1 8.7%
N#C/C(=C\c1ccc(N2CCOCC2)o1)C(=O)NCCc1ccccc1 166% [at 8 µM]
CN1c2ccc(Cl)cc2C(=O)NC1C1CC=CCC1 (stereo not drawn) 17%
NC(=O)c1cc([N+](=O)[O-])ccc1NCc1cccnc1 -28.9%
O=C(/C=C/c1ccccc1)C1=C(O)C(=O)N(CCO)C1c1ccc2c(c1)OCO2 (stereo not drawn) -0.266%
O=c1[nH]c2ccccc2nc1/C=C/c1ccccc1 99.2%
O=C(Nc1ccc(-c2ccco2)cc1)C1CCCN(Cc2ccco2)C1 (stereo not drawn) 77%
CC(=O)N=c1c(C#N)cc2c(=O)n3ccccc3nc2n1CCCOC(C)C 402%
Cc1cc(=O)oc2cc(OC(=O)c3cncc(Br)c3)ccc12 -2.73%
N#CC1=C(N)OC2=C(C(=O)CCC2)C1c1cc2c(cc1Br)OCO2 (stereo not drawn) -32.1%
Cc1ccc(-n2c(C)cc(/C=N/NC(=O)Cn3c4ccccc4c(=O)c4ccccc43)c2C)cc1 19.5%
NC(=O)c1c(NC(=O)Cc2ccccc2)sc2c1CCN(Cc1ccccc1)C2 204%
O=c1oc2cc(O)ccc2cc1S(=O)(=O)c1ccccc1 360%
Cc1cc(-n2c(=O)c(C#N)cc3c(=O)n4ccccc4nc32)no1 473%
CC1CC(C)CN(CCCNC(=O)CCC(=O)N2CC(C)Oc3ccccc32)C1 (stereo not drawn) 4.52%
